Screening results: PubChem BioAssay, Johns Hopkins Ion Channel Center
This is a sample that favours compounds with a hit; in the whole collection about 1.6% have one here.
KCNQ2 block = inhibitors of rat KCNQ2 potassium channel; AID 2156; 310,000 tested, 1.1% active; O88943; B-score at 10 µM; CHO-K1 KCNQ2, FluxOR thallium flux, 20 min; hits give low values;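 active = fluorescence ratio B-score at most minus 3 library SDs, with starting brightness B-score within 2 library SDs, cut at about -5.5 in these data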
KCNQ2 pot = enhances the rat KCNQ2 potassium channel. O88943. CHO-K1 KCNQ2, FluxOR thallium flux fluorescence; hits give high values. B-score at 10 µM. 310,000 tested, 0.54% active. AID 2239;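 active = fluorescence ratio B-score at least 3 SD of library B-scores, with initial fluorescence B-score within 3 of them, cut at about 5.3 in these data; same plate scores as AID 2156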;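 also: B-score of peak minus minimum over baseline fluorescence ratio after K+ and Tl+ stimulus; positive B-score means potentiation of KCNQ2 with more thallium influx and brighter signal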
The depositor's hits bear a star; i = inactive; nt = not tested or not shown.

SMILES | KCNQ2 block | KCNQ2 pot
O=C(c1ccco1)N1CCN(C(=S)Nc2ccc(F)c(Cl)c2)CC1 | i | nt
Oc1ccccc1C1=Nc2ccccc2N=C(c2cccs2)C1 | i | nt
COc1ccc(CCNCC(O)COc2ccc(Cl)cc2)cc1OC (stereo not drawn) | i | 1.43
Cc1ccc2oc(C(=O)Nc3ccc(S(=O)(=O)Nc4ncccn4)cc3)c(C)c2c1 | i | nt
CC(=O)Nc1ccc(S(=O)(=O)NC2C3(C)CCC(C3)C2(C)C)cc1 (stereo not drawn) | i | nt
Cc1cc(Cl)ccc1OCC(=O)NCCOc1nc(N2CCCCC2)nc(N2CCOCC2)n1 | i | nt
Cc1nnc(NN2CCOCC2)[nH]c1=O | i | nt
CCOC(=O)C1(CCc2ccccc2)CCN(C(=O)CCn2cncn2)CC1 | i | 0.15
COc1ccc(O[C@H]2C=C[C@@H](c3ccccc3)O[C@@H]2CO/N=C(\C)CCN2CCc3nc(-c4ccccc4)c(-c4ccccc4)cc3C2)cc1 | i | 7.48*
COC(=O)c1cn(NC(=O)Cc2ccc(Cl)c(Cl)c2)c(=O)c2ccccc12 | i | 29.8*
CCS(=O)(=O)c1nn2c(N)c(/C=C3/C=CC(=O)C(OC)=C3)c(=O)nc2s1 | i | nt
CCOC(=O)C1CCN(C(c2cc3c(C)ccc(C)c3[nH]c2=O)c2nnnn2C2CCCCC2)CC1 (stereo not drawn) | i | nt
CC1(C(=O)c2ccccc2)C2c3c(ccc4ccccc34)OC(=O)C21C(=O)N1CCOCC1 (stereo not drawn) | -7.87* | -7.87
N/C(=N\OC(=O)N1c2ccccc2Sc2ccccc21)c1ccccc1 | -6.49* | -6.49
Cc1ccc(C)c(N2CCN(C(=O)c3ccc(NC4=NC5CS(=O)(=O)CC5S4)cc3)CC2)c1 (stereo not drawn) | i | 0.69
Cc1cc(NC(=O)CS(=O)(=O)c2cn(Cc3ccc(F)cc3)c3ccccc23)no1 | i | nt
CN(C)c1ccc(C(=O)Nc2ccc(O)c3c(=O)cc(-c4ccccc4Cl)oc23)cc1 | -5.85* | -5.85
COc1ccc(N2C(=NC(=O)CC3CCCCC3)SC3CS(=O)(=O)CC32)cc1 (stereo not drawn) | i | 0.71
CCc1cc(C(=O)c2ccc(Br)cc2)c(NC(=O)CN(CC)CC)s1 | -5.71* | -5.71
Cc1cc(OCc2cc(C(=O)NCCN3CCCCC3CO)no2)cc(C)c1Cl (stereo not drawn) | -7.87* | -7.87
S=C(NCc1ccccc1)NCc1cccc(Cl)c1 | i | nt
Cc1nn(CCO)c2nc(-c3cccs3)cc(C(F)(F)F)c12 | i | 5.75*
CCOC(=O)C1CCN(S(=O)(=O)c2ccc(C)c(C)c2)CC1 | i | 1.19
Cc1ccc(NC(=O)c2sc3nc(C)nc(N4CCN(c5ccccn5)CC4)c3c2C)c(C)c1 | i | nt
CN1CCN(/N=C/c2ccc(-c3ccccc3)cc2)CC1 | i | nt
SMILES | KCNQ2 block | KCNQ2 pot
Cc1nc2c(C(=O)NCCc3ccccc3Cl)c[nH]n2c(=O)c1Cl | i | 7.22*
CC(C)N(C(=O)COc1ccc(Br)cc1Cl)C(C)C | -5.68* | -5.68
Cn1cccc1Cc1nnc(SCC(=O)NCc2ccco2)n1-c1ccc(F)cc1 | i | 0.07
Cc1nc2ccccn2c1C(=O)NNC(=O)Nc1cccc(C(F)(F)F)c1 | i | 1.09
CCc1ccc(-c2nc(CN3CCC(C(=O)NCc4ccccc4OC)CC3)c(C)o2)cc1 | i | nt
Cc1cccc(N2CCN(S(=O)(=O)c3ccc4c(c3)CCCN4C(=O)C3CCC3)CC2C)c1 (stereo not drawn) | i | nt
CN(C)CC/C=C1/c2ccccc2Sc2c(O)cc(Cl)cc21 | i | nt
CN(CC1CCCO1)S(=O)(=O)c1ccc(C(=O)Nc2ccc(S(N)(=O)=O)cc2)cc1 (stereo not drawn) | i | 0.65
Cc1ccc(N)cc1NC(=O)CN1CCOCC1 | i | 1.51
Cc1noc(C)c1COc1ccc(C(=O)OCC(=O)NCc2ccccc2Cl)cc1 | -6.49* | -6.49
Cc1c(O)nc(SCC(=O)Nc2ccc3c4c(cccc24)CC3)n(-c2ccccc2)c1=O | i | 11.7*
CCOC(=O)C1=C(COCCN)NC(C)=C(C(=O)OC)C1c1ccccc1Cl (stereo not drawn) | i | nt
C=CCc1cccc(/C=N/NC(=O)CNc2cccc3ccccc23)c1O | i | 0.98
CSCCC(NC(=O)c1ccccc1Br)C(=O)NCC1CCCCC1 (stereo not drawn) | i | nt
Cc1ccc(NS(=O)(=O)c2ccc(-c3cnc(C4CC4)o3)cc2)c(C)c1 | -5.69* | -5.69
CC(=O)Nc1ccc(NC(=O)c2ccccc2N(C)S(=O)(=O)c2ccccc2)cc1 | i | nt
O=C(O)CCCn1cc(NC(=O)c2sc3ccccc3c2Cl)cn1 | i | 0.09
Cc1c(S(=O)(=O)NC2CCCCCC2)c(=O)n(C)c(=O)n1C | i | nt
Cc1ccc2c(c1)N(C(=O)CCC(=O)NCc1cccc(Cl)c1)CC(C)O2 (stereo not drawn) | -5.69* | -5.69
Cc1ccn2c(c1)nc(=O)c1cc(S(=O)(=O)N3CCOCC3)ccc12 | i | nt
O=C(CN(Cc1ccccc1)C(=O)c1cc2c(s1)CCC2)NCc1cccs1 | i | nt
OC1(c2ccc(Br)cc2)CN(c2ccccc2)C2=[N+]1CCS2 (stereo not drawn) | -6.02* | -6.02
CC(=O)Nc1ccc(S(=O)(=O)NCC(=O)OCC(=O)NCc2ccco2)cc1 | i | nt
Cc1cc(-c2nnc(SCC(=O)Nc3ccc(F)cc3F)n2N)n[nH]1 | i | 0.46
CC(=O)c1ccc(N2CCN(C(=O)[C@H](C)NC(=O)c3ccccc3Cl)CC2)cc1 | i | nt
SMILES | KCNQ2 block | KCNQ2 pot
O=c1c2ccccc2nc(SCc2nnc(-c3ccccc3)o2)n1-c1ccc(F)cc1F | -6.43* | -6.43
O=C1C2=C(CCCC2)C(=O)N1c1cccc(OCCBr)c1 | i | 7.77*
CC(C)(C)CC(=O)N[C@@H](Cc1ccccc1)c1nc2ccccc2[nH]1 | -7.25* | -7.25
CCc1nc(C(N)=O)c2[nH]c(=O)n(-c3ccccc3F)c2n1 | i | nt
CN1CCN(CC(O)Cn2c3ccccc3c3ccccc32)CC1 (stereo not drawn) | i | nt
Cc1ccc(-c2noc(CCCOc3ccc(Cl)cc3Cl)n2)cc1 | -7.26* | -7.26
COc1ccc(OCC(=O)N/N=C2\CCCc3ccccc32)cc1 | i | nt
N#Cc1ccccc1S(=O)(=O)N1CCN(C(=O)C2CCC2)CC1 | i | 1.1
COC(=O)CSc1nnc(-c2ccc(NS(=O)(=O)c3ccccc3)cc2)o1 | -6.18* | -6.18
COc1ccccc1CNc1cc(CSc2ccc(Cl)cc2)nc(C)n1 | -6.11* | -6.11
Cc1ccc(C)c2[nH]c(=O)c(C(c3nnnn3C3CCCC3)N3CCOCC3)cc12 (stereo not drawn) | -6.08* | -6.08
CC(=O)Nc1ccc(Nc2nc(C(F)(F)F)nc3c2nnn3Cc2ccccc2Cl)cc1 | i | nt
CCOc1ccc(N(CC(=O)N2CCc3ccccc32)S(=O)(=O)c2c(C)noc2C)cc1 | i | nt
Cc1ccc(S(=O)(=O)CCC(=O)Nc2ccc(F)cc2)cc1 | i | nt
O=C(NC1CCCCC1)C(c1ccncc1)N(C(=O)c1csnn1)c1ccc(F)cc1 (stereo not drawn) | i | nt
